# Screening results (PubChem BioAssay)
# Only some compounds are listed: those with a hit (about 27% of all), similar ones and a draw of the others.
# CYP2C9 inhib: blocks human cytochrome P450 2C9. P11712. CYP2C9 Supersomes, luciferin-H conversion, luminescence. inhibition, % at 5 µM. hit rate 20% among 96,000. AID 777;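 active means blocking of liver enzyme CYP2C9 beyond about 50% at 5 µM, limit read from the data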
# Target sequence (P11712 whole entry, looked up): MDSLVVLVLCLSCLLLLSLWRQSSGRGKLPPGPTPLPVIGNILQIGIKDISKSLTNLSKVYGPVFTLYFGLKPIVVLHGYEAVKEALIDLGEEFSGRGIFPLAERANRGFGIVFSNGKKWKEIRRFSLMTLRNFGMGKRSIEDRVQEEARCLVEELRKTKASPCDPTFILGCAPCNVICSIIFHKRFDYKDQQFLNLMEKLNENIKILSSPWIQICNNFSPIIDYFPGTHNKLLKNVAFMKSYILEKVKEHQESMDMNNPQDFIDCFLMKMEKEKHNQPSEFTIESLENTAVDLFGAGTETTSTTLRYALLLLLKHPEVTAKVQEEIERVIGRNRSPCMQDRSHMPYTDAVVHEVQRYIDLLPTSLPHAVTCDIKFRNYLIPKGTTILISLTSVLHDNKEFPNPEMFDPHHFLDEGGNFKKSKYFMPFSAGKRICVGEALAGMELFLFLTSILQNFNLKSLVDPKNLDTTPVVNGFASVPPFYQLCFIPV
# CYP2C9 activ: increases human cytochrome P450 2C9 activity | recombinant CYP2C9, luciferin-H conversion, luminescence; active compounds read high; factor 1 = untreated enzyme, 0 = blocked | activation factor at 5 µM | hit rate 1.4% among 96,000;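 active means activation factor of 2 or more for CYP2C9 at a 5 µM dose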;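 further: 0 = sulfaphenazole-blocked wells and 1 = vehicle-only wells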
# Cav3 T inh: inhibitors of human Cav3.2 T-type calcium channel | O95180 | Cav3.2-expressing cells, Fluo-4 calcium fluorescence FDSS; active compounds read low | AID 449739 | hit rate 4% among 100,000 | B-score at 10 µM;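 active means single-dose well whose peak fluorescence ratio is a statistical outlier from its plate by either plate-standardised score or position-corrected B-score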
# CYP2C19 inhib: inhibitors of human CYP2C19 | P33261 | inhibition, % at 5 µM | AID 778 | hit rate 21% among 96,000 | CYP2C19 Supersomes, luciferin-H EGE luminescence, 30 min;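 active means CYP2C19 inhibition above a set limit at 5 µM in the primary screen, cut at about 50% in these data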;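 further: plate controls were negative control wells for no effect and 2.5 mM tranylcypromine positive control for full effect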
# CYP2C19 activ: cytochrome P450 2C19 (human) activation; recombinant CYP2C19, luciferin-H EGE luminescence; active compounds read high; 0 = fully inhibited enzyme, 1 = untreated enzyme; 96,000 tested, under 10 active; activation factor at 5 µM; P33261;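 active means activation factor of at least 2 at 5 µM in the primary screen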;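 further: 0 = wells with 2.5 mM tranylcypromine and 1 = vehicle-only wells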
# * marks the source's active call; other numbers are inactive results; nt = not tested or not shown.
SMILES,CYP2C9 inhib,CYP2C9 activ,Cav3 T inh,CYP2C19 inhib,CYP2C19 activ
O=C(NCC1CCCO1)C12CN(Cc3ccccc3)CC1C(c1cccc([N+](=O)[O-])c1)=NO2 (centres undefined),18,0.8,0.42,33,0.7
O=C(CN(C(=O)CCC(=O)Nc1nccs1)c1ccc2c(c1)OCO2)NCC1CCCO1 (centres undefined),3,1,nt,4,1
COc1ccc(NC(=O)c2c(-c3ccccc3)noc2C)c(OC)c1,31,0.7,0.019,46,0.5
COc1ccc(C2=CC(c3sccc3C)n3nnnc3N2)cc1 (centres undefined),91*,0.1,0.0032,82*,0.2
CCOC(=O)N1CCN(C(=O)CN(c2ccc(OCc3ccccc3)cc2)S(C)(=O)=O)CC1,16,0.8,2,-1,1
CCCCc1ccc(Nc2ncnc3nc[nH]c23)cc1,42,0.6,nt,53*,0.5
N#Cc1c(N)c(C#N)c(-c2ccc(O)cc2)c2c1CCCC2,-36,1.4,-5.6*,37,0.6
COc1ccc(C2CC(C(F)(F)F)n3nc(C(N)=O)c(Cl)c3N2)cc1OC (centres undefined),58*,0.4,-0.45,15,0.9
COc1ccc(OCc2nnc3n2N=C(c2ccc(OC)cc2)CS3)cc1,90*,0.1,-7.6*,88*,0.1
C=CCSc1nc2c(c(=N)n1CC=C)C1CCCC1S2 (centres undefined),36,0.6,-0.65,32,0.7
CC(=O)c1ccc2c3c(cccc13)C(=O)N(c1c(C)nn(C)c1C)C2=O,0,1,0.025,0,1
COCc1nnc(SCC(=O)NCc2ccccc2)n1-c1ccccc1,14,0.9,-0.023,44,0.6
COc1ccc(-c2cn3c(C)c(C(=O)NCc4ccc5c(c4)OCO5)sc3n2)cc1,nt,nt,0.42,nt,nt
CCc1nnc(NC(=O)CSc2nnc(Cc3ccccc3)o2)s1,30,0.7,3.8*,31,0.7
O=C(CSc1nnc(-c2cccs2)n1Cc1ccccc1)NCc1ccc2c(c1)OCO2,79*,0.2,-4.7*,53*,0.5
c1ccc2cc(-c3cc4ccccn4c3)ccc2c1,13,0.9,0.47,9,0.9
CC(C)C(=O)N1CCC(CN=Cc2c(O)n(C3CCCCC3)c(=O)n(C3CCCCC3)c2=O)CC1,47,0.5,-11*,42,0.6
N#Cc1cc2ccccc2nc1SCc1cccnc1,40,0.6,-1.2,52*,0.5
CCOC(=O)Cn1c(=N)n(Cc2ccccc2)c2ccccc21,-10,1.1,-0.71,-16,1.2
O=C(Nc1ccncc1)c1cc(F)cc(F)c1,41,0.6,0.16,86*,0.1
Cc1cccc(C)c1OCC(O)Cn1ccnc1C (centres undefined),23,0.8,-0.03,53*,0.5
COc1ccc(C2CC(C(F)(F)F)n3ncc(C(=O)Nc4c(C)n(C)n(-c5ccccc5)c4=O)c3N2)cc1 (centres undefined),nt,nt,-0.19,nt,nt
O=C(CN1C(=O)c2ccccc2S1(=O)=O)N1CCN(Cc2ccc3c(c2)OCO3)CC1,35,0.7,-0.031,18,0.8
CN(C(=O)c1cccnc1)c1nnc(-c2cccnc2)s1,3,1,1.1,-2,1
COc1ccc(C2C(C#N)=C(N)Oc3c2c(C)nn3-c2ccccc2)cc1Cn1nc(C)c([N+](=O)[O-])c1C (centres undefined),85*,0.2,0.39,31,0.7
SMILES,CYP2C9 inhib,CYP2C9 activ,Cav3 T inh,CYP2C19 inhib,CYP2C19 activ
Cc1cc(C)cc(N(C(C)C(=O)NCCC2=CCCCC2)S(C)(=O)=O)c1 (centres undefined),14,0.9,0.024,92*,0.1
Cc1cccc2cc3c(NC(=O)C(C)C)nn(C)c3nc12,2,1,-0.26,8,0.9
Cc1nc(NC(=O)CSc2nnnn2Cc2ccccc2)sc1C,51*,0.5,-1.9,81*,0.2
COc1ccc(C(=O)Nc2ccccc2N2CCN(C(=O)C(C)C)CC2)cc1Cl,nt,nt,-0.38,nt,nt
CC(C)C(=O)N1CCN(c2ccccc2NC(=O)Cc2ccc(Cl)cc2)CC1,33,0.7,-5*,19,0.8
CC1CN(CCCOc2ccccc2[N+](=O)[O-])CC(C)O1 (centres undefined),32,0.7,1.4,42,0.6
CCCN(CC1CC1)C(=O)CSc1ncnc2sc(C)c(C)c12,53*,0.5,-5.2*,92*,0.1
CCOC(=O)c1c(C)[nH]c(C(=O)CSc2ccccc2)c1C,96*,0,-0.073,84*,0.2
O=C(CN(Cc1ccco1)C(=O)c1cccc(Cl)c1)Nc1c(Cl)cc(Cl)cc1Cl,62*,0.4,-4.5*,51*,0.5
COc1ccc(OCCSc2ncccn2)cc1,37,0.6,-1.2,87*,0.1
CCN(CC)CCn1c(NCc2cccc(OC)c2)nc2ccccc21,0,1,0.38,32,0.7
C=CCNc1oc(/C=C/c2ccccc2)nc1C#N,74*,0.3,-0.2,68*,0.3
Cn1nc(C(F)(F)F)c2cc(C(=O)Nc3ccc(Cl)cc3)sc21,-44,1.4,-0.049,11,0.9
CCOC(=O)CSc1nc(-c2ccccc2)nc2c1oc1ccccc12,-6,1.1,-1.2,-15,1.1
CCOC(=O)C1=C(C)NC(=O)CC1c1cc2c(cc1Br)OCO2 (centres undefined),90*,0.1,-0.89,99*,0
N#C/C(=C\c1cc(Cl)cc(Cl)c1O)C(=O)NC1CCCCC1,-18,1.2,-2.5,0,1
COC(=O)c1sccc1NC(=O)c1cc2c(s1)CCCC2,61*,0.4,nt,36,0.6
CC(C)NC(=O)Cc1ccc(Br)cc1,-4,1,-0.0058,42,0.6
COc1ccccc1N1CCN(S(=O)(=O)c2cccc(F)c2)CC1,89*,0.1,-0.28,96*,0
COC(=O)c1ccc(NC(=O)CCN2CCN(c3ccccc3)CC2)cc1,55*,0.4,-1.3,26,0.7
CCc1nc(C)cc(N)c1OCc1ccccc1,1,1,-1.2,4,1
CCOc1ccc(NC(=O)C2CCN(S(=O)(=O)c3c(C)n[nH]c3C)CC2)cc1,1,1,nt,-8,1.1
Cc1cccc(C(=O)/C=C2/c3ccccc3CC(C)(C)N2C)c1,85*,0.1,-4.2*,87*,0.1
COc1cccc(CN2CCN(S(=O)(=O)c3ccc(Br)cc3)CC2)c1,61*,0.4,-2,86*,0.1
Cc1ccsc1C(=O)NNC(=S)NCC(C)C,28,0.7,0.46,91*,0.1
CC(=Nc1ccc(C)c(C)c1)C1=C(O)CSC1=O,50,0.5,-0.25,65*,0.3
